Reference: PubChem BioAssay AID493168 (National Center for Advancing Translational Sciences (NCATS), 2011)
Results filed as inconclusive are left out. The source made the active and inactive calls. The call rests on the fitted dose curve; in most records, active means well fitted inhibition curve with a large enough effect; inconclusive means small, poorly fitted or top-dose-only effect, or effect the other way; inactive means flat fitted curve, though single readings scatter.

Target: Ubiquitin carboxyl-terminal hydrolase 2 (Homo sapiens) (UniProt O75604)
Assay: Confirmation Assay for Inhibitors of Ubiquitin-specific Protease USP2a Using CHOP2 as the Reporter; further: nearly all actives have a fitted effect of over 55% in size;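 on activity change, negative = inhibition: plate controls were DMSO wells for no effect and full inhibition by NEM control for full effect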
Conditions: USP2 core, Ub-CHOP2 coupled reporter fluorescence; series mostly up to 38.3 µM; activity change, negative = inhibition: at the top concentration
In short: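 Ub-CHOP2 cleavage coupled to reporter activation was read by fluorescence after 60 min at RT, with 25 nM final Ub-CHOP2 and substrate. Enzyme (10 nM final USP2 core) first sat 30 min with compound; data were normalized to NEM and fitted to concentration-response curves.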
Potency means the concentration at half of the fitted maximal effect.

Chain of Ubiquitin carboxyl-terminal hydrolase 2 (Homo sapiens) (O75604 whole entry, looked up): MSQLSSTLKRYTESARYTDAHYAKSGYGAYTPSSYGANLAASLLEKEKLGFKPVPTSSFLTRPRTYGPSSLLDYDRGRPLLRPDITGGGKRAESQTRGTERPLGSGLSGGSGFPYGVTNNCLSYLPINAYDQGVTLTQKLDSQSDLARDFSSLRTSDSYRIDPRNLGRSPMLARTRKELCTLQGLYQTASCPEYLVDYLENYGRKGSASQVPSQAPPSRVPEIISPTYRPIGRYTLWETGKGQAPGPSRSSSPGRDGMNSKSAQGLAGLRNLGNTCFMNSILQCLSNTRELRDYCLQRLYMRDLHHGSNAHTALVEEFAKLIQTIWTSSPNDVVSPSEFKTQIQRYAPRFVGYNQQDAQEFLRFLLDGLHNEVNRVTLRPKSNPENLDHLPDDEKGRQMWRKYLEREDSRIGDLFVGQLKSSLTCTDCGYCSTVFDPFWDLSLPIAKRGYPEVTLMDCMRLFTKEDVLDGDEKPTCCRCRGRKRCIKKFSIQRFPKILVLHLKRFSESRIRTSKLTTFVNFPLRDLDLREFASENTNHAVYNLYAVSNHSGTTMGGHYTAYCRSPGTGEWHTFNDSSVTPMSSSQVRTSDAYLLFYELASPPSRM

Activity change, negative = inhibition, inactive:
CCOc1ccc(Cn2c(=O)sc3ccccc32)cc1OC -0.436%
COCCNCC(=O)N1CCCCCC1 0.293%
CC1=CC(C)(C)N(C(=O)c2ccccc2)c2ccccc21 -0.389%
CCc1nnc(NC(=O)CSc2nccn2-c2cccc(C)c2)s1 -0.395%
CCOC(=O)C1CCCN(CC(=O)Nc2c(C(=O)OC)[nH]c3ccc(C)cc23)C1 (stereo unspecified) -1.36%
CSc1ncccc1C(=O)OCC(=O)N1CCOCC1 -1.33%
Cc1ccc(C(=O)C(=S)N2CCOCC2)cc1 1.38%
FC(F)(F)c1cnc2c(c1)Nc1ccccc1S2 0.666%
Cc1c(NC(=O)c2ccc(COc3ccc4ccccc4c3)o2)c(=O)n(-c2ccccc2)n1C -11.8%
CC1CCN(c2ccc3c(c2)S(=O)(=O)c2cccc(C(=O)NC4CC4)c2C3=O)CC1 -1.28%
Cc1ccc(C2=N/C(=C\c3c(C)nn(-c4ccccc4)c3N3CCCC3)C(=O)O2)cc1 5.3%
CCOC(=O)N1CCN(S(=O)(=O)c2ccc(C)cc2)C1c1ccc(OC)cc1 (stereo unspecified) -1.44%
CCOC(=O)Nc1ccc(S(=O)(=O)Nc2cc(C)nc(C)n2)cc1 1.06%
O=C(CSc1ccc2nnc(-c3cccc(F)c3)n2n1)N1CCCc2ccccc21 -0.849%
Cc1nc2cc3ccccc3cc2c(=O)[nH]1 2.06%
O=C(C1CCCN(S(=O)(=O)c2cccc3cccnc23)C1)N1CCN(c2ccccc2F)CC1 (stereo unspecified) -4.76%
CCCn1nnc(NC(=O)c2cccc(OCC(C)C)c2)n1 2.02%
O=C(N/C(=C/c1cccnc1)C(=O)N1CCOCC1)c1ccco1 4.27%

Potency, active:
CC(=O)c1ccc2c(c1)C1C=CCC1C(C(=O)O)N2 (stereo unspecified) 11.7 µM
O=C(CCN1C(=O)/C(=C\c2ccco2)SC1=S)Nc1ccc(C(=O)O)c(O)c1 13.1 µM
O=C(COC(=O)c1cc(-c2ccc(Cl)s2)nc2ccccc12)NCc1ccco1 18.5 µM
